Laboratory results published in PubChem BioAssay (NCI).
Compounds without any hit were thinned out: in the full panel of roughly 79,000, 15% have a hit. Activity calls are given as the source filed them. Cut-off read from the data, not from the text of the source: active = growth inhibition above about 70%; inactive = the rest.

Tests used:
[1] = NCI Yeast Anticancer Drug Screen. Data for the mec2-1 strain (AID 157); details: S. cerevisiae mec2-1 strain, stronger effect = higher value
In short: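 Readout is yeast growth inhibition, normalised to vehicle-treated controls, in the mec2-1 strain exposed to compound.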

[2] = NCI Yeast Anticancer Drug Screen. Data for the rad14 strain (AID 159);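 note: 0% = growth of vehicle-treated control cultures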; details: S. cerevisiae rad14 strain growth inhibition, stronger effect = higher value
In short: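 Screen for anticancer potential: a yeast strain altered in DNA damage repair is grown with compound, and reduced growth is quantified against vehicle controls.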

[3] = NCI Yeast Anticancer Drug Screen. Data for the sgs1 mgt1 strain (AID 161);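 note: 0% = growth of cultures given vehicle only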; details: S. cerevisiae sgs1 mgt1 strain, stronger effect = higher value
In short: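 Percent growth inhibition was derived by comparing compound-exposed mutant yeast with vehicle-exposed cultures. The strain carries alterations in DNA damage repair.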

[4] = NCI Yeast Anticancer Drug Screen. Data for the cln2 rad14 strain (AID 165);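 note: 0% = growth equal to vehicle treated cultures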; details: S. cerevisiae cln2 rad14 strain, stronger effect = higher value
In short: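 Relative to vehicle controls, growth inhibition of compound-treated cln2 rad14 yeast was recorded.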

[5] = NCI Yeast Anticancer Drug Screen. Data for the bub3 strain (AID 167); details: S. cerevisiae bub3 mutant strain, stronger effect = higher value
In short: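 Screening used yeast with an engineered genetic alteration affecting cell cycle control. Compound-exposed cultures were compared with vehicle cultures, and reduced growth was taken as inhibition.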

[6] = NCI Yeast Anticancer Drug Screen. Data for the wt2 strain (AID 169);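 note: 0% = growth of vehicle-treated yeast cultures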; details: S. cerevisiae wt2 strain growth inhibition, stronger effect = higher value
In short: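 Values express reduction in yeast growth under compound treatment, referenced to vehicle-treated cells.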

[7] = NCI Yeast Anticancer Drug Screen. Data for the mlh1 strain (AID 171);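 note: 0% = growth of vehicle-treated control cultures of the same strain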; details: S. cerevisiae mlh1 strain growth inhibition, stronger effect = higher value
In short: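 Steps: expose the defined-mutant yeast strain to compound; expose a parallel culture to vehicle; measure growth; express compound effect as inhibition relative to the vehicle culture.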

[8] = NCI Yeast Anticancer Drug Screen. Data for the sgs1 strain (AID 173);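 note: 0% = growth of vehicle-only control cultures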; details: S. cerevisiae sgs1 mutant, stronger effect = higher value
In short: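 Treat defined-mutant yeast with compound; measure growth; calculate inhibition relative to vehicle-treated cells.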

[9] = NCI Yeast Anticancer Drug Screen. Data for the mlh1 rad18 strain (AID 175); details: S. cerevisiae mlh1 rad18 strain growth inhibition, stronger effect = higher value
In short: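 Test agents were incubated with a yeast strain of defined genotype (DNA damage repair defect). Inhibition of growth was derived by comparison with vehicle-exposed cultures.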

[10] = NCI Yeast Anticancer Drug Screen. Data for the rad18 strain (AID 177); details: S. cerevisiae rad18 mutant growth inhibition, stronger effect = higher value
In short: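 A genetically defined yeast mutant impaired in DNA damage repair was treated with test compounds, then its growth was measured against cultures receiving vehicle alone.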

[11] = NCI Yeast Anticancer Drug Screen. Data for the rad52 strain (AID 147);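 note: 0% = growth of vehicle-treated control cultures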; details: S. cerevisiae rad52 mutant growth inhibition, stronger effect = higher value
In short: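 Screen used a yeast mutant impaired in DNA repair. After compound exposure, growth was measured. Values reflect inhibition compared with vehicle-treated cells.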

[12] = NCI Yeast Anticancer Drug Screen. Data for the wt1 strain (AID 149);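 note: 0% = growth of vehicle-treated wt1 cultures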; details: S. cerevisiae wt1 strain (SPY 50644) growth inhibition, stronger effect = higher value
In short: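 Using yeast strain wt1, compound-induced growth inhibition was determined against vehicle-treated cultures.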

[13] = NCI Yeast Anticancer Drug Screen. Data for the rad50EPP+ strain (AID 151);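 note: 0% = growth of vehicle-treated control cultures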; details: S. cerevisiae rad50 mutant strain, stronger effect = higher value
In short: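 Exposing the rad50EPP+ strain to each compound, growth was compared with vehicle-only cultures to give inhibition.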

[14] = NCI Yeast Anticancer Drug Screen. Data for the mgt1 strain (AID 153); details: S. cerevisiae mgt1 mutant growth inhibition, stronger effect = higher value
In short: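 Genetically defined yeast (mgt1) treated with compound; inhibition of growth expressed against vehicle-treated controls.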

[15] = NCI Yeast Anticancer Drug Screen. Data for the rad50 strain (AID 155);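 note: 0% = growth of vehicle-only cultures of the same strain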; details: S. cerevisiae rad50 strain growth inhibition, stronger effect = higher value
In short: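 Relative growth inhibition (compound vs vehicle) was measured in yeast with a defined repair-gene alteration.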

[16] = NCI Yeast Anticancer Drug Screen. Data for the CLN2oe strain (AID 163);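 note: 0% = growth of vehicle-only control cultures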; details: S. cerevisiae CLN2oe strain, stronger effect = higher value
In short: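 Values reflect how much compound exposure reduced yeast growth, referenced to vehicle-exposed cells. Assay organism is a strain with a defined genetic change affecting cell-cycle control.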

[17] = at 5.0 µM (retest, dose inferred, filed as 0.5)
[18] = at 50.0 µM (retest, dose inferred, filed as 5.0)

Measured: growth inhibition

CCCCOP(=O)(CCCP(=O)(OCCCC)OCCCC)OCCCC
inactive: [1]; [17] -7% | [1]; at 11.0 µM 2% | [1]; at 33.0 µM 7% | [1]; [18] 48% | [1]; at 50.0 µM 49.5% | [2]; at 1.2 µM 0% | [2]; at 3.7 µM 3% | [2]; at 11.0 µM 9% | [2]; at 33.0 µM 20% | [3]; [17] 12% | [3]; [18] 50% | [3]; at 50.0 µM -2.15% | [4]; [17] 7% | [4]; [18] 38% | [4]; at 50.0 µM 1.1% | [5]; at 1.2 µM -5% | [5]; at 3.7 µM -3% | [5]; [17] 0% | [5]; at 11.0 µM -2% | [5]; at 33.0 µM 1% | [5]; [18] 4% | [5]; at 50.0 µM 19.2% | [6]; at 1.2 µM -2% | [6]; at 3.7 µM -5% | [6]; at 11.0 µM -4% | [6]; at 33.0 µM 0% | [7]; at 1.2 µM -5% | [7]; at 3.7 µM -2% | [7]; at 11.0 µM 1% | [7]; at 33.0 µM 8% | [8]; at 1.2 µM -3% | [8]; at 3.7 µM -1% | [8]; at 11.0 µM 0% | [8]; at 33.0 µM 5% | [9]; [17] -2% | [9]; [18] 17% | [9]; at 50.0 µM 42.2% | [10]; at 1.2 µM -7% | [10]; at 3.7 µM 0% | [10]; at 11.0 µM 5% | [10]; at 33.0 µM 8%
active: [1]; at 100.0 µM 95% | [2]; at 100.0 µM 90% | [5]; at 100.0 µM 79% | [6]; at 100.0 µM 96% | [7]; at 100.0 µM 91% | [8]; at 100.0 µM 93% | [10]; at 100.0 µM 95%

COc1ccc(C(=O)Oc2ccccc2Br)cc1
active: [3]; [18] 78% | [5]; [18] 75% | [9]; [18] 90%
inactive: [11]; at 1.2 µM 5% | [11]; at 3.7 µM 6% | [11]; at 11.0 µM 3% | [11]; at 33.0 µM 19% | [11]; at 100.0 µM 44% | [12]; at 1.2 µM -5% | [12]; at 3.7 µM -7% | [12]; at 11.0 µM -10% | [12]; at 33.0 µM -10% | [12]; at 100.0 µM -3% | [13]; at 1.2 µM 13% | [13]; at 3.7 µM 22% | [13]; at 11.0 µM 26% | [13]; at 33.0 µM 35% | [13]; at 100.0 µM 62% | [14]; at 1.2 µM -8% | [14]; at 3.7 µM -5% | [14]; at 11.0 µM -7% | [14]; at 33.0 µM -5% | [14]; at 100.0 µM 25% | [15]; at 1.2 µM 8% | [15]; at 3.7 µM 7% | [15]; [17] 5% | [15]; at 11.0 µM 8% | [15]; at 33.0 µM 28% | [15]; [18] 64% | [15]; at 50.0 µM 6.6% | [15]; at 100.0 µM 62% | [1]; at 1.2 µM -5% | [1]; at 3.7 µM -8% | [1]; [17] -20% | [1]; at 11.0 µM -10% | [1]; at 33.0 µM -7% | [1]; [18] 8% | [1]; at 50.0 µM 5.05% | [1]; at 100.0 µM 20% | [2]; at 1.2 µM 3% | [2]; at 3.7 µM -1% | [2]; at 11.0 µM -1% | [2]; at 33.0 µM 10% | [2]; at 100.0 µM 39% | [3]; [17] 0% | [3]; at 50.0 µM 36.1% | [16]; at 1.2 µM -4% | [16]; at 3.7 µM -12% | [16]; at 11.0 µM -18% | [16]; at 33.0 µM -14% | [16]; at 100.0 µM 9% | [5]; at 1.2 µM 3% | [5]; at 3.7 µM 2% | [5]; [17] 18% | [5]; at 11.0 µM -2% | [5]; at 33.0 µM 5% | [5]; at 50.0 µM 32.4% | [5]; at 100.0 µM 19% | [6]; at 1.2 µM -5% | [6]; at 3.7 µM -13% | [6]; at 11.0 µM -11% | [6]; at 33.0 µM -10% | [6]; at 100.0 µM 0% | [7]; at 1.2 µM -1% | [7]; at 3.7 µM 0% | [7]; at 11.0 µM -2% | [7]; at 33.0 µM 8% | [7]; at 100.0 µM 39% | [9]; [17] 5% | [9]; at 50.0 µM 7.85% | [10]; at 1.2 µM 1% | [10]; at 3.7 µM 2% | [10]; at 11.0 µM 1% | [10]; at 33.0 µM 10% | [10]; at 100.0 µM 53%

CCOc1ccc(NC(=O)C2=C(C)NC(C)=C(C(=O)Nc3ccc(OCC)cc3)C2c2cccc([N+](=O)[O-])c2)cc1
active: [11]; at 100.0 µM 82% | [12]; at 100.0 µM 79% | [14]; at 100.0 µM 92% | [15]; [18] 84% | [15]; at 100.0 µM 79% | [1]; [18] 96% | [1]; at 100.0 µM 90% | [2]; at 100.0 µM 86% | [16]; at 100.0 µM 81% | [4]; [18] 90% | [6]; at 100.0 µM 87% | [7]; at 100.0 µM 86% | [8]; at 100.0 µM 84% | [9]; [18] 95% | [10]; at 100.0 µM 83%
inactive: [11]; at 1.2 µM -2% | [11]; at 3.7 µM 0% | [11]; at 11.0 µM 5% | [11]; at 33.0 µM 49% | [12]; at 1.2 µM 1% | [12]; at 3.7 µM -3% | [12]; at 11.0 µM -5% | [12]; at 33.0 µM -28% | [13]; at 1.2 µM -1% | [13]; at 3.7 µM -1% | [13]; at 11.0 µM 1% | [13]; at 33.0 µM 3% | [13]; at 100.0 µM -4% | [14]; at 1.2 µM -1% | [14]; at 3.7 µM -2% | [14]; at 11.0 µM -3% | [14]; at 33.0 µM 30% | [15]; at 1.2 µM -3% | [15]; at 3.7 µM -1% | [15]; [17] -10% | [15]; at 11.0 µM -1% | [15]; at 33.0 µM 39% | [15]; at 50.0 µM 26.4% | [1]; at 1.2 µM -1% | [1]; at 3.7 µM -2% | [1]; [17] 0% | [1]; at 11.0 µM 1% | [1]; at 33.0 µM 36% | [1]; at 50.0 µM 34.6% | [2]; at 1.2 µM -2% | [2]; at 3.7 µM -2% | [2]; at 11.0 µM -1% | [2]; at 33.0 µM 9% | [3]; [17] -12% | [3]; [18] 29% | [3]; at 50.0 µM 27.1% | [16]; at 1.2 µM 0% | [16]; at 3.7 µM -2% | [16]; at 11.0 µM -7% | [16]; at 33.0 µM 4% | [4]; [17] -4% | [4]; at 50.0 µM 55.3% | [6]; at 1.2 µM -3% | [6]; at 3.7 µM -2% | [6]; at 11.0 µM -2% | [6]; at 33.0 µM 22% | [7]; at 1.2 µM -2% | [7]; at 3.7 µM -1% | [7]; at 11.0 µM 1% | [7]; at 33.0 µM 25% | [8]; at 1.2 µM -2% | [8]; at 3.7 µM 0% | [8]; at 11.0 µM 4% | [8]; at 33.0 µM 44% | [9]; [17] -7% | [9]; at 50.0 µM 59.9% | [10]; at 1.2 µM -4% | [10]; at 3.7 µM -3% | [10]; at 11.0 µM 3% | [10]; at 33.0 µM 45%
